Here are results for 29 compounds from PubChem BioAssay (NCATS).

Experiment [1] can be described thus: Viability qHTS for spleen associated tyrosine kinase inhibitor (SYKi) drug resistant MV4-11 cells (AID 1963824). Further: nearly all actives have a fitted effect of over 35% in size. The gist of the method:
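SYK inhibitor-resistant MV4-11 AML cells, 500 per well, added to predispensed compounds and incubated 72 hr at 37 C, 5% CO2. Viability measured by CellTiter-Glo luminescence after 10 min at room temperature.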
(In qHTS, concentration-response curves come from the screen itself.)

Experiment [2] is described as follows: Cellular viability qHTS for adrenocortical cancer (ACC) cell line SW-13 (AID 1963989). Further: nearly all actives have a fitted effect of over 65% in size.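 On activity (max response): cells grown in serum-free medium with ITS supplement; on the % scale 0 is the no-effect control and ±100 the full control effect.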 Conditions: SW-13 ACC cells viability, CellTiter-Glo, 48 h; activity (max response): active compounds read low. The gist of the method:
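SW-13 cells in ITS-supplemented serum-free DMEM were plated overnight, then exposed for 48 h at 37C to compound titrations (up to 46 uM final). Viability was read by CellTiter-Glo luminescence; four-parameter logistic fits gave IC50 and efficacy.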

Experiment [3] can be described thus: Cellular viability qHTS for adrenocortical cancer (ACC) cell line NCI-H295R (AID 1963990). Further: nearly all actives have a fitted effect of over 60% in size.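 On activity change, negative = viability loss: 0% = DMSO only wells and -100% = full killing with cytotoxic reference compound.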 The gist of the method:
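Luminescent ATP read-out (CellTiter-Glo, 20 min RT) after 48 h drug exposure of NCI-H295R cells; a titration up to 46 uM final. Data normalized to doxorubicin (100% inhibition) and DMSO (0%); 4-parameter fit gives IC50, max response.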

Values joined by “and” are separate entries in the source; they are usually repeats but may differ in a detail not shown here. Equal values may be shown once. Inconclusive results are not listed. A number with no mark means an inactive call. Active and inactive are the calls of the source. The call rests on the fitted dose curve; in most records, active means well fitted curve in the direction sought with a large enough effect; inconclusive means small, poorly fitted or top-dose-only effect, or another doubt; inactive means no such curve, though single readings can be large; an effect the other way counts as inactive or inconclusive.
Potency means the concentration at half of the fitted maximal effect.

Take `CC1=C(C/C=C(\C)CCC[C@H](C)CCC[C@H](C)CCCC(C)C)C(=O)c2ccccc2C1=O`: the Potency entry in experiment [1] and in experiment [3] was “inactive” each time. For the same compound, the activity (max response) in experiment [2] was 12.7%.
Turning to `NC(=S)N/N=C/c1cccnc1`, the Potency result in experiment [1] and in experiment [3] was “inactive” in each case. Besides, the activity (max response) in experiment [2] was -1.7%.
For `NC(N)=NN=C(/C=C/c1ccc([N+](=O)[O-])o1)/C=C/c1ccc([N+](=O)[O-])o1`, the Potency in experiment [1] was 5.31 µM (active); in experiment [2], 2.59 µM (active); in experiment [3] it was 1.03 µM (active).
Turning to `CCN1/C(=C/C(C)=O)Sc2ccc(OC)cc21`, the Potency in experiment [1] is 8.2 µM (active). Moreover, the activity (max response) in experiment [2] was 3.06%. Besides, the Potency result in experiment [3] is “inactive”.
As for `Cc1onc(-c2ccccc2)c1-c1ccc(S(N)(=O)=O)cc1`, the Potency in experiment [1] was 14.8 µM (active). Also, the activity (max response) in experiment [2] was -10.6% and -23.5%. In experiment [3], the Potency entry is “inactive”.
Take `O=C1NC(=O)[C@@H](c2c[nH]c3ccccc23)[C@H]1c1cn2c3c(cccc13)CCC2`: the Potency was 0.742 µM (active) in experiment [1], 0.398 µM (active) in experiment [2] and 0.355 µM (active) in experiment [3].
Consider `CC(=O)N[C@H]1CSSC[C@@H](C(N)=O)NC(=O)[C@H](C(C)C)NC(=O)[C@H](C)NC(=O)[C@H](Cc2cnc[nH]2)NC1=O`, for which the Potency result in experiment [1] and in experiment [3] was “inactive” each time. In addition, the activity (max response) in experiment [2] is -0.986%.
For `CC(C)n1cc(-c2ccc3c(c2)N(C)CC3)c2c(NS(=O)(=O)c3ccn(C)n3)ccnc21`, the Potency in experiment [1] was 18.6 µM (active). Besides, the activity (max response) in experiment [2] is 9.47%. The Potency result in experiment [3] was “inactive”.
For `Cc1c(C(N)=O)cc([N+](=O)[O-])cc1[N+](=O)[O-]` the same measures were “inactive”, -7.83% and “inactive”.
On to `COc1ccc(CNC(=O)c2cc(-c3cncc(Cl)c3)cnc2-c2ccccn2)nc1OC`, for which the Potency result in experiment [1] and in experiment [3] was “inactive” throughout. For the same compound, the activity (max response) in experiment [2] was -20.5%.
With `O=C(/C=C/c1ccc(/C=C/C(=O)Nc2ccc(C3=NCCN3)cc2)cc1)Nc1ccc(C2=NCCN2)cc1`, the viability, % of control in experiment [1] was 91.6% [at 4.97 µM]. Also, the activity (max response) in experiment [2] was -13%. The activity change, negative = viability loss in experiment [3] is -22% [at 3.81 µM].
Take `O=C(Nc1cnn2ccc(N3CCC[C@@H]3c3cc(F)ccc3F)nc12)N1CC[C@H](O)C1`: the Potency result in experiment [1] and in experiment [3] was “inactive” throughout. The activity (max response) in experiment [2] was -2.6%.
Consider `Nc1c(I)cc(I)c(C(=O)N(CCC(=O)O)c2ccccc2)c1I`, for which the Potency entry in experiment [1] and in experiment [3] was “inactive” throughout. Moreover, the activity (max response) in experiment [2] was -3.73%.
Consider `O=C(O)c1ccccc1C(=O)Nc1ccc(S(=O)(=O)Nc2nccs2)cc1`, for which the Potency entry in experiment [1] and in experiment [3] was “inactive” throughout. In addition, the activity (max response) in experiment [2] was -9.68%.
For `CC[C@@]1(O)C(=O)OCc2c1cc1n(c2=O)Cc2c-1nc1ccccc1c2/C=N/OC(C)(C)C`, the Potency in experiment [1] was 0.006 µM (active); in experiment [2], 0.013 µM (active). In addition, the Potency result in experiment [3] is “inactive”.
`CC1CCc2c(N3CCC(O)CC3)c(F)cc3c(=O)c(C(=O)O)cn1c23` (configuration not stated): the Potency entry in experiment [1] and in experiment [3] was “inactive” each time. For the same compound, the activity (max response) in experiment [2] is -4.15%.
Consider `CC(=O)O/N=C1/C(c2c(O)[nH]c3cc(Br)ccc23)=Nc2ccccc21`, for which the results for the Potency in experiment [1], in experiment [2] and in experiment [3] were 0.209 µM (active), 25.1 µM (active) and 15.8 µM (active), respectively.
For the compound `CC[C@]1(O)CC2CN(CCc3c([nH]c4ccccc34)[C@@](C(=O)OC)(c3cc4c(cc3OC)N(C)[C@H]3[C@@](O)(C(=O)OC)[C@H](OC(C)=O)[C@]5(CC)C=CCN6CC[C@]43[C@@H]65)C2)C1` (some centres not stated), the Potency in experiment [1] is 65.1 nM (active) and 33.2 nM (active); in experiment [2], 0.282 µM (active); in experiment [3], 14.1 µM (active).
In the case of `COc1ccc(C(=O)c2ccccc2O)c(O)c1`, the Potency in experiment [1] is 9.44 µM (active). Moreover, in experiment [2], the activity (max response) is 11.3%. Moreover, the Potency entry in experiment [3] was “inactive”.
For `CN(C)CCC[C@@]1(c2ccc(F)cc2)OCc2cc(C#N)ccc21`, in that order: 8.41 µM (active), -9.39% and “inactive”.
Consider `Cc1ccsc1/C=C/C1=NCCCN1C`, for which the Potency result in experiment [1] and in experiment [3] was “inactive” in each case. Besides, the activity (max response) in experiment [2] is -3.84%.
Turning to `CCOC(=O)[C@@](C)(N)Cc1ccc(O)c(O)c1`, the Potency entry in experiment [1] and in experiment [3] was “inactive” in each case. Besides, the activity (max response) in experiment [2] was -4.97%.
On to `C1=CC2C3C=CC(C3)C2C1` (configuration not stated), for which the Potency entry in experiment [1] and in experiment [3] was “inactive” in each case. Further, the activity (max response) in experiment [2] was 5.69%.
As for `COc1cc(O)cc(O)c1`, the Potency result in experiment [1] and in experiment [3] was “inactive” in each case. Moreover, the activity (max response) in experiment [2] is -2.38%.
On to `CC[C@@H](CO)NCCN[C@@H](CC)CO`, for which the Potency entry in experiment [1] and in experiment [3] was “inactive” in each case. Also, the activity (max response) in experiment [2] was 14%.
With `CC(C)(C)C(=O)C(Oc1ccc(Cl)cc1)n1ccnc1` (configuration not stated), the Potency in experiment [1] was 20.6 µM (active). Also, the activity (max response) in experiment [2] is -11.3%. Further, the Potency entry in experiment [3] is “inactive”.
As to `CO[C@@H]1[C@@H](O)[C@H](O)[C@@H](n2c3c(Cl)cccc3c3c4c(c5c6cccc(Cl)c6[nH]c5c32)C(=O)NC4=O)O[C@H]1CO`, the Potency in experiment [1] is 0.742 µM (active); in experiment [2] it was 0.316 µM (active); in experiment [3], 5.62 µM (active).
As for `CC(=O)OCC(=O)[C@@]12N=C(C)O[C@@H]1C[C@H]1[C@@H]3CCC4=CC(=O)C=C[C@]4(C)[C@H]3[C@@H](O)C[C@@]12C`, the Potency result in experiment [1] and in experiment [3] was “inactive” in each case. The activity (max response) in experiment [2] is 11.7% and 0.528%.
With `O=C1OC2(CCC(C(=O)Nc3ccn(-c4ccccc4F)n3)CC2)c2cnccc21` (configuration not stated), in experiment [1], the Potency was 4.17 µM (active). Also, in experiment [2], the activity (max response) is -3.21%. In addition, the Potency result in experiment [3] was “inactive”.
